One test relates to MCC-13. Nature of the test: qHTS assay to identify novel small-molecules to repurpose for Merkel cell carcinoma treatment (AID 1296009). Further: nearly all actives have a fitted effect of over 60% in size. Particulars: MCC and control cell lines, CellTiter-Glo viability, 72 h; series mostly up to 46 µM. Put shortly:
(§1)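 72 hr, 37 degree celsius; NPC 8-pt / MIPE 11-pt dose response; compound pinned in DMSO; CellTiter-Glo, 10 min RT, luminescence; normalized to no-cell and DMSO controls.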
Background: In qHTS, concentration-response curves come from the screen itself.

In the next test the test system is MCC-26. The description is as above. Conditions: MCC and control cell lines, CellTiter-Glo viability, 72 h; series mostly up to 46 µM. Put shortly:
as §1
For orientation: Cellular ATP, detected with luciferase, serves as a proxy for viable cell number.

In another test the test system is MKL-1. Described as above. Particulars: MCC and control cell lines, CellTiter-Glo viability, 72 h; series mostly up to 46 µM. The method, boiled down: as §1
The subject of the next test is MKL-2. The test is described as above. Particulars: MCC and control cell lines, CellTiter-Glo viability, 72 h; series mostly up to 46 µM. Put shortly: as §1
For the next test, the system named is UISO. The test is described as above. Particulars: MCC and control cell lines, CellTiter-Glo viability, 72 h; series mostly up to 46 µM. Put shortly: as §1
A further test deals with WaGa. Described as above. Conditions: MCC and control cell lines, CellTiter-Glo viability, 72 h; series mostly up to 46 µM. Put shortly:
as §1

The next test has as its system C33A. Nature of the test: Primary qHTS to identify gynecologic anti-cancer compounds using libraries of approved drugs and bioactive compounds (AID 1345084). Further: nearly all actives have a fitted effect of over 55% in size. Particulars: Gynecologic cancer cell panel viability, ATPlite luminescence, 48 h; series mostly up to 57.5 µM. Put shortly: (§2)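 Cytotoxicity screen measuring ATP content by luciferase luminescence. Each compound is applied at five concentrations for 48 h at 37 C with 5% CO2.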

Another test has as its system CAOV3. The test is described as above. Particulars: Gynecologic cancer cell panel viability, ATPlite luminescence, 48 h; series mostly up to 57.5 µM. The method, boiled down:
as §2

For a further test, the system named is CASKI. Described as above. Particulars: Gynecologic cancer cell panel viability, ATPlite luminescence, 48 h; series mostly up to 57.5 µM. The method, boiled down: as §2
The test system of a further test is Es-2. The description is as above. Particulars: Gynecologic cancer cell panel viability, ATPlite luminescence, 48 h; series mostly up to 57.5 µM. Put shortly: as §2
For the next test, the system named is HeLa. The test is described as above. Conditions: Gynecologic cancer cell panel viability, ATPlite luminescence, 48 h; series mostly up to 57.5 µM. The method, boiled down: as §2
Another test relates to Hek293T. The test is described as above. Conditions: Gynecologic cancer cell panel viability, ATPlite luminescence, 48 h, control line for the selectivity index; series mostly up to 57.5 µM. Put shortly: as §2
In another test the test system is JEG-3. The test is described as above. Particulars: Gynecologic cancer cell panel viability, ATPlite luminescence, 48 h; series mostly up to 57.5 µM. Put shortly: as §2
For another test, the system named is OV90. The test is described as above. Conditions: Gynecologic cancer cell panel viability, ATPlite luminescence, 48 h; series mostly up to 57.5 µM. The method, boiled down: as §2
In a further test the test system is PA-1. The description is as above. Conditions: Gynecologic cancer cell panel viability, ATPlite luminescence, 48 h; series mostly up to 57.5 µM. Put shortly: as §2
The test system of a further test is SKOV3. The description is as above. Conditions: Gynecologic cancer cell panel viability, ATPlite luminescence, 48 h; series mostly up to 57.5 µM. The method, boiled down:
as §2

The subject of the next test is Tov-21-G. The test is described as above. Particulars: Gynecologic cancer cell panel viability, ATPlite luminescence, 48 h; series mostly up to 57.5 µM. Put shortly:
as §2

A further test concerns Tov112D. Described as above. Conditions: Gynecologic cancer cell panel viability, ATPlite luminescence, 48 h; series mostly up to 57.5 µM. Put shortly: as §2
Test [1] can be described thus: Drug repurposing screens with cells derived from glioblastoma tumor samples (AID 1345199). Further: nearly all actives have a fitted effect of over 40% in size. Further: potency means the concentration at half of the fitted maximal effect. Particulars: GBM patient neurospheres viability, ATP luminescence, 48 h. The method, boiled down: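 Four patient lines of CD133+ GBM neurospheres were screened at several concentrations; hits were retested in those lines plus three slower-growing GBM lines, using 48-hour treatment and ATP-based viability.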

Where [2] appears, read: at 45.9 µM (top of the series), tumour line B.
Where [3] appears, read: at 45.9 µM (top of the series), tumour line D.
Where [4] appears, read: at 46 µM (top of the series), tumour line A.
Setting [5] is: at 91.6 µM (top of the series), tumour line B.

The structures appear in SMILES notation. Inconclusive results are not listed. Unmarked numbers belong to inactive results. Calls of active or inactive are those of the source. The call rests on the fitted dose curve; in most records, active means well fitted curve in the direction sought with a large enough effect; inconclusive means small, poorly fitted or top-dose-only effect, or another doubt; inactive means no such curve, though single readings can be large; an effect the other way counts as inactive or inconclusive.
On the % scale 0 is the no-effect control and ±100 the full control effect.

As for `Nc1nc(N)nc(NC2CC2)n1`, the compound was called inactive in the test on MCC-13, with CAOV3, with CASKI, in the test on Hek293T, with JEG-3 and with SKOV3. For the same compound, the Potency entry with MCC-26, with MKL-1, with MKL-2, in the test on UISO, with WaGa and with C33A was “inactive” throughout. Besides, the Potency entry in the test on Es-2, in the test on HeLa, in the test on OV90, in the test on PA-1, with Tov-21-G and in the test on Tov112D was “inactive” throughout. Besides, the activity, negative = cell killing in test [1] (setting [2]) is -5.44%; in test [1] (setting [3]), -12.5%.

For the compound `CNCC(=O)c1ccc(O)c(O)c1`, the outcome with MCC-13, in the test on CAOV3, in the test on CASKI, with Hek293T, in the test with JEG-3 and in the test with SKOV3 was inactive. Besides, the Potency entry in the test with MCC-26, with MKL-1, in the test with MKL-2, in the test on UISO, with WaGa and in the test with C33A was “inactive” throughout. For the same compound, the Potency entry in the test on Es-2, in the test with HeLa, in the test on OV90, in the test with PA-1, with Tov-21-G and in the test with Tov112D was “inactive” each time. Moreover, the activity, negative = cell killing in test [1] (setting [2]) is -11.2%; in test [1] (setting [3]) it was -3.6%.

Regarding `Oc1ccc(Cl)cc1`, the compound was called inactive with MCC-13, with CAOV3, with CASKI, with Hek293T and in the test on JEG-3. Moreover, the Potency entry with MCC-26, in the test with MKL-1, in the test on MKL-2, in the test on UISO, with WaGa and with C33A was “inactive” in each case. Besides, the Potency entry in the test with Es-2, with HeLa, in the test on OV90, with PA-1, in the test with Tov-21-G and with Tov112D was “inactive” in each case. The activity, negative = cell killing in test [1] (setting [2]) is -7.37%; in test [1] (setting [3]), -24.9%; in [1] (setting [4]), -26.5%.

With `O=C1CN=C(c2ccccc2)c2cc([N+](=O)[O-])ccc2N1`, the result with MCC-13, in the test on CAOV3, in the test with CASKI, in the test with Hek293T, in the test with JEG-3 and in the test on SKOV3 was inactive. Also, the Potency entry in the test with MCC-26, in the test with MKL-1, in the test on MKL-2, in the test with UISO, in the test on WaGa and with C33A was “inactive” each time. Moreover, the Potency result in the test with Es-2, in the test on HeLa, with OV90, in the test on PA-1, with Tov-21-G and in the test with Tov112D was “inactive” each time. Also, the activity, negative = cell killing was -7.18% in [1] (setting [2]) and -17.8% in test [1] (setting [3]).

Consider `CN1CC[C@]23c4c5ccc(O)c4O[C@H]2[C@@H](O)CC[C@H]3[C@H]1C5`, for which the call in the test on MCC-13, in the test with CAOV3, with CASKI, with Hek293T, in the test on JEG-3 and in the test with SKOV3 was inactive. The Potency result with MCC-26, with MKL-1, with MKL-2, with UISO, in the test with WaGa and with C33A was “inactive” throughout. Further, the Potency result in the test with Es-2, in the test with HeLa, in the test on OV90, in the test with PA-1, with Tov-21-G and in the test with Tov112D was “inactive” throughout. Also, the activity, negative = cell killing in [1] (at 91.6 µM (top of the series), tumour line A) was -29.5%; in test [1] (setting [5]) it was -3.58%; in test [1] (at 91.6 µM (top of the series), tumour line D) it was -23.6%.

Take `Cc1ncsc1CCCl`: the compound was called inactive in the test on MCC-13, in the test on CAOV3, in the test with CASKI, with Hek293T, with JEG-3 and with SKOV3. Further, the Potency result in the test with MCC-26, in the test on MKL-1, in the test on MKL-2, in the test on UISO, with WaGa and with C33A was “inactive” each time. The Potency result with Es-2, in the test on HeLa, with OV90, in the test with PA-1, in the test on Tov-21-G and in the test on Tov112D was “inactive” throughout. For the same compound, the activity, negative = cell killing was -10.2% in [1] (setting [2]), -8.99% in test [1] (setting [3]) and 4.91% in test [1] (setting [4]).

`CC(Cc1ccccc1)NCCn1cnc2c1c(=O)n(C)c(=O)n2C` (configuration not stated): the compound was classed as inactive in the test on MCC-13, with CAOV3, in the test with CASKI, in the test on Hek293T, with JEG-3 and in the test with SKOV3. The Potency result in the test on MCC-26, in the test on MKL-1, in the test with MKL-2, in the test on UISO, with WaGa and in the test on C33A was “inactive” in each case. The Potency result in the test with Es-2, with HeLa, with OV90, in the test on PA-1, with Tov-21-G and in the test with Tov112D was “inactive” in each case. Moreover, the activity, negative = cell killing in test [1] (setting [5]) was -19.2%. Further, in test [1] (tumour line A), the Potency is 31.6 µM (active).
